# Test results reported in article PMC5540273 (PLoS ONE, 2017).
# What was measured:
# Conditions in all cases: concentration: 1 μM, replicates: in singlicate; n = 1
# [1] = tested on: HUNK
# [2] = tested on: ICK
# [3] = tested on: IGF1R
# [4] = tested on: T1, IKK-alpha
# T1 construct: gene CHUK
# [5] = tested on: T2, IKK-beta
# T2 construct: gene IKBKB
# [6] = tested on: T3, IKK-epsilon
# T3 construct: gene IKBKE
# [7] = tested on: INSRR
# [8] = tested on: INSR
# [9] = tested on: IRAK1
# [10] = tested on: IRAK3
# [11] = tested on: IRAK4
# [12] = tested on: ITK
# [13] = tested on: JAK1(JH1domain-catalytic)
# [14] = tested on: JAK1(JH2domain-pseudokinase)
# [15] = tested on: JAK2(JH1domain-catalytic)
# [16] = tested on: JAK3(JH1domain-catalytic)
# [17] = tested on: T4, JNK1
# T4 construct: gene MAPK8
# [18] = tested on: T5, JNK2
# T5 construct: gene MAPK9
# [19] = tested on: T6, JNK3
# T6 construct: gene MAPK10
# [20] = tested on: KIT-autoinhibited
# 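Also: KINOMEscan kinase panel screen.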
SMILES,%Inh [1],%Inh [2],%Inh [3],%Inh [4],%Inh [5],%Inh [6],%Inh [7],%Inh [8],%Inh [9],%Inh [10],%Inh [11],%Inh [12],%Inh [13],%Inh [14],%Inh [15],%Inh [16],%Inh [17],%Inh [18],%Inh [19],%Inh [20]
Cc1c(O)cccc1Nc1ccnc2ccc(C(F)(F)F)cc12.Cl [GW466413],93.4%,0%,0%,8%,0%,0%,0%,0%,0%,0%,0%,0%,0%,0%,6%,0%,21%,4%,0%,0%
COc1cc2nccc(Nc3ccc(NC(=O)c4ccc(C)cc4)c(O)c3)c2cc1OC.Cl [GW440132],28%,0%,0%,0%,3%,0%,0%,0%,0%,14%,0%,20%,12%,0%,0%,0%,16%,29%,7%,0%
CN(C)CCN(C)C(=O)c1cc(-c2ccncc2)c(-c2ccc(Cl)c(O)c2)o1.Cl.Cl [SB-710397],38%,10%,7%,44%,35%,34%,0%,0%,56%,0%,43%,13%,18%,0%,49%,0%,27%,29%,35%,0%
Cn1cncc1-c1ccc2ncnc(Nc3ccc(OCc4ccccc4)cc3)c2c1 [GW320571],0%,0%,24%,0%,0%,0%,22%,3%,11%,3%,2%,14%,18%,22%,0%,0%,18%,6%,4%,0%
Fc1cccc(COc2nnc(-c3ccc4c(c3)CCO4)o2)c1,7%,0%,2%,21%,7%,0%,0%,0%,44%,0%,5%,23%,0%,10%,0%,5%,6%,0%,0%,0%
CCCc1ccc(S(=O)(=O)NC2CCN(c3ccnc(Nc4ccc(F)cc4)n3)C2)cc1 (stereo not drawn) [GSK1379715],5%,0%,0%,33%,36%,0%,0%,1%,36%,0%,16%,6%,18%,0%,52%,0%,24%,21%,9%,0%
CC1=C(C(=O)Nc2cc3cn[nH]c3cc2F)C(c2ccc(C(F)(F)F)cc2)CC(=O)N1 (stereo not drawn) [GSK429286],20%,13%,0%,0%,56%,5%,0%,0%,31%,5%,17%,13%,40%,0%,62%,29%,21%,25%,15%,0%
Cn1ccc2ncnc(Oc3ccc(NC(=O)Nc4ccccc4)cc3)c21,0%,0%,0%,5%,0%,17%,0%,14%,7%,0%,17%,0%,0%,39%,2%,21%,22%,0%,0%,57%
COc1ccc(Nc2nccc(NCCNC(=O)Nc3ccccc3F)n2)cc1 [GSK1379901],9%,0%,10%,0%,11%,12%,0%,0%,36%,8%,20%,9%,15%,0%,25%,0%,56%,15%,11%,0%
COc1ccccc1CNC(=O)c1cc(C(=O)c2ccccc2C)c[nH]1 [GSK364507],16%,11%,7%,9%,13%,20%,0%,8%,33%,0%,23%,16%,19%,0%,0%,0%,45%,9%,16%,0%
COc1cccc(-c2cc(-c3c[nH]nc3-c3ccccn3)ccn2)c1 [GW680338],71%,0%,6%,2%,0%,0%,0%,0%,13%,0%,0%,2%,7%,0%,0%,0%,42%,40%,50%,0%
Clc1cc(Cl)cc(Nc2ccnc(Nc3cc(Cl)cc(Cl)c3)n2)c1 [GSK175726],0%,7%,16%,0%,10%,39%,0%,13%,15%,2%,0%,4%,12%,0%,22%,0%,2%,0%,0%,3%
Cc1nnc(-c2ccc3occ(-c4ccc(S(C)=O)cc4)c3c2)[nH]1 (stereo not drawn),0%,0%,0%,26%,20%,0%,0%,4%,0%,66%,0%,13%,3%,90.4%,11%,22%,3%,26%,45%,11%
O=C(Nc1ccc2c(c1)OCO2)NC1CCN(c2ccnc(Nc3ccc(F)cc3)n2)C1 (stereo not drawn) [GSK1379724],12%,19%,0%,25%,16%,0%,0%,0%,36%,0%,21%,8%,18%,0%,13%,0%,33%,23%,24%,0%
Cn1ccc2ncnc(Oc3cccc(C(=O)Nc4ccccc4)c3)c21,0%,8%,2%,22%,15%,7%,0%,16%,0%,0%,8%,0%,7%,27%,12%,0%,16%,0%,0%,0%
